Pf growth 96h = P. falciparum growth inhibition at 96 hours; P. falciparum luciferase reporter growth, 96 h; Potency, µM (highest dose often 28.7 µM), without a hit: at the top dose activity change, negative = inhibition, usual class: inhibitors; 6.9% of 320,000 active; also: potency is read from the fitted curve at half-maximal effect; % is scaled to controls: 0 for no effect and ±100 for the full control effect
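Readout is luminescence from an integrated firefly luciferase in P. falciparum. Red cells, 2% hematocrit and 0.05% parasitemia final, were cultured with compound through two parasite generations (96 hours) at 37 C, 5% CO2.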
Pf growth 48h = inhibits P. falciparum growth in the first generation, 48 h. P. falciparum luciferase growth in erythrocytes, 48 h. Potency, µM (titrated, usually from 28.7 µM), without a hit: top-dose activity change, negative = inhibition, most hits filed as inhibitors. 5.9% of 310,000 active. AID 504832; also: potency is read from the fitted curve at half-maximal effect; % is scaled to controls: 0 for no effect and ±100 for the full control effect
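Luciferase-expressing P. falciparum in infected erythrocytes (2% hematocrit, 0.1% parasitemia final) in RPMI 1640/0.5% Albumax were exposed to compound for 48 hours at 37 C, 5% CO2; growth read as luminescence.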
Cycloheximide cs = counter-screen for Shiga toxin inhibitors: cycloheximide protein synthesis inhibition; 12% of 300,000 active; cell reporter, cycloheximide protein synthesis inhibition counterscreen; max response, %; in the data active = max response mostly above about 13%, no sharp cut-off; inactive = mostly below about 14%; also: read at 38.3 µM for the half of the compounds with a filed dose; 0% is about no effect
Shiga inhibitor = blocks Shiga toxin action in Vero cells. 9.2% of 290,000 active. Vero cells, Shiga toxin protein synthesis inhibition reporter. inhibition, % at 38.7 µM; in the data active = inhibition mostly above about 28%, no sharp cut-off; inactive = mostly below about 43%; also: 0% is about no effect
An asterisk follows results filed as active; ? = inconclusive; nt = not tested or not shown. Sampled rows, rich in hits. Any-hit rate of the full collection: about 21%. Unless noted, calls follow the shape of the dose curve; as a rule, active = well fitted inhibition curve with a large enough effect; inconclusive = small, poorly fitted or top-dose-only effect, or another doubt; inactive = no such curve, though single readings can be large or run the other way.

SMILES	Pf growth 96h	Pf growth 48h	Cycloheximide cs	Shiga inhibitor
Cc1cccc2c1cnn2C(=O)Nc1cc(F)ccc1F	5.5%	262.5%	39.6*	59.3*
CCc1cc(C(=O)N(CC(C)C)c2c(N)n(Cc3ccccc3)c(=O)[nH]c2=O)sc1C	9.4%	?	nt	nt
COc1ccc(-c2csc3ncnc(N4CCN(c5ccccc5)CC4)c23)cc1	?	?	-1.2	-4.5
Nc1ncncc1-c1ccc([N+](=O)[O-])cc1	45.6%	14.2%	9.6	-9.2
Cc1ccc(N2C(=O)CC(C)(C)CC2=O)cc1Cl	-0.2%	?	-1.2	-2.1
O=C(CSc1nc2cc([N+](=O)[O-])ccc2n1-c1ccccc1)NCc1ccc2c(c1)OCO2	10.4µM*	-21.9%	-1.2	17.7
O=C(Nc1ccc(CN2CCOCC2)cc1)c1ccc(Cl)cc1	41.3%	54.5%	32.9*	36.2*
COc1ccc(C)cc1NC(=O)CN1CCCN(S(=O)(=O)c2ccc(Br)cc2)CC1	1.1%	-25.3%	-5.7	-18.3
N#Cc1ccc[n+](CC(=O)c2ccc(Cl)cc2)c1	7.38µM*	-2.8%	-2.7	13.6
CCC(C)NC(=O)C1CCN(S(=O)(=O)c2ccc3c(c2)CC(C)N3C(C)=O)CC1 (stereo not given)	18.0%	-23.3%	-2.9	-3.3
O=C1OCCN1CCNCc1cn(-c2ccc(F)cc2)nc1-c1ccccc1Cl	?	?	-0.8	-7.9
O=C(COc1coc(CN2CCc3ccccc32)cc1=O)Nc1ccccc1	0.8%	?	nt	nt
Cc1cc(C)n2nc(SCC(=O)c3c(N)n(CC(C)C)c(=O)n(C)c3=O)nc2n1	?	4.65µM*	-5.8	-7.5
O=[N+]([O-])c1ccccc1S(=O)(=O)Oc1ccccc1/C=N/n1cnnc1	1.85µM*	-19.8%	-1.3	-9.1
N#Cc1cc([N+](=O)[O-])cnc1Nc1ccccc1	15.7%	10.5%	-3.8	-8.2
CCC1(c2ccc(O)cc2)NC(=O)NC1=O (stereo not given)	nt	nt	-6.7	-11.1
CCc1ccc2[nH]c3nc(N/N=C/c4ccc(O)cc4O)nnc3c2c1	10.1%	8.28µM*	-1.6	nt
O=C(OCc1ccccc1)/C(=C/c1cccc([N+](=O)[O-])c1)NC(=O)c1ccco1	?	-25.9%	-2.3	-3.8
CCOC(=O)C1CCN(C(=O)c2ccccc2NC(=O)C2=C(C)OCCS2)CC1	?	10.4µM*	-1.9	-7.5
COC(=O)Cn1cnc2c(nnn2-c2cccc(OC)c2)c1=O	26.3%	24.6%	1.1	2.4
O=C(c1ccc(CNS(=O)(=O)c2cccc(Cl)c2)cc1)N1CCCCC1	-0.2%	-0.9%	-5.0	1.6
CCCC(=O)n1nc(-c2ccc(Cl)cc2)nc1SC	nt	78.0%	23.0*	66.7*
O=C(CN1CCN(CC(=O)Nc2ccccc2Cc2ccccc2)CC1)Nc1ccccc1Cl	13.1µM*	?	-3.4	-2.9
CCN1CCCC1CNC(=S)Nc1ccc(C(C)=O)cc1 (stereo not given)	-23.5%	14.7µM*	13.7	-18.7
Oc1c(Br)cc(Br)cc1CNn1cnnc1	?	-11.0%	-5.5	-9.7
SMILES	Pf growth 96h	Pf growth 48h	Cycloheximide cs	Shiga inhibitor
CCC(C)[C@H](NC(=O)NCc1ccccc1Cl)C(=O)O (stereo not given in full)	nt	15.8%	-1.5	-4.5
O=C(NC1CC1)C1=C[C@H](c2ccc3c(c2)OCO3)C[C@H](OCc2ccc(CO)cc2)O1	56.8%	22.1%	1.6	-4.2
COC(=O)C(Cc1ccccc1)NC(=O)CCNC(=O)c1ccc(Br)cc1 (stereo not given)	33.0%	27.0%	5.8	-8.7
O=C(NCCOc1ccc(Cl)cc1)C(=O)NCC1CCCO1 (stereo not given)	-10.2%	7.8%	0.7	-11.4
CC1CCN(c2nnc(-c3cccs3)c3ccccc23)CC1	?	-1.4%	15.9*	60.3
Cc1ccc(OCC(=O)Oc2ccc(C)c(C)c2)cc1	?	14.3%	-3.2	-8.7
CCCN1CCC(NC(=O)CC2C(=O)NCCN2Cc2ccccc2C)CC1 (stereo not given)	10.4µM*	24.4%	-1.3	-5.1
Fc1ccccc1CSc1nncn1NC/C=C/c1ccccc1	-7.4%	?	-2.9	-4.0
O=C(CSc1nnc(CNC(=O)c2cccs2)o1)Nc1ccc(Cl)cc1	10.4µM*	1.8%	0.7	-4.8
CCOCCOC(=O)COc1ccc2c(-c3ccccc3)cc(=O)oc2c1	14.4%	19.9%	1.0	-7.2
CCN1CCN(Cc2ccc(NC(=O)c3ccc(C)c(NC(=O)c4cccc(-c5cn[nH]c(=O)c5)c4)c3)cc2C(F)(F)F)CC1	1.47µM*	1.65µM*	-0.9	-1.3
CC(C)(C)c1ccc(C(=O)N2CCN(C(=O)c3ccco3)CC2)cc1	50.1%	19.5%	-3.0	-10.8
O=C1CCCc2c1cc(C(=O)NCc1ccco1)c(=O)n2-c1ccccc1	?	-11.4%	-12.0	-13.4
Cc1onc(-c2ccc(Cl)cc2)c1-c1ccnc(SCC(=O)Nc2cc(Cl)cc(Cl)c2)n1	?	?	1.4	5.2
COc1cc(OC)cc(C(=O)N[C@H](C(=O)NC23CC4CC(CC(C4)C2)C3)C(C)C)c1	nt	10.4µM*	-4.1	-16.9
CCC(=O)N1CCc2cc(-c3csc(NC(=O)c4ccco4)n3)ccc21	25.0%	?	27.8*	55.2
O=C(N/N=C/c1ccc2c(c1)OCO2)c1ccc2ccccc2n1	-0.4%	12.7%	26.4*	80.5
CC1CCCC(C)N1C(=O)C1CC(c2ccc(F)cc2)=NO1 (stereo not given)	nt	29.6%	20.4*	47.9*
CCC(C)N(C)C1CCN(C(=S)Nc2cccc(SC)c2)CC1 (stereo not given)	-20.7%	20.3%	-1.8	4.3
O=C(O)c1ccc(N=Nc2c(O)ccc3ncccc23)cc1	56.6%	?	22.0*	64.9
N#C/C(=C\c1ccccn1)c1ccccn1	8.28µM*	?	33.0*	60.7*
CCn1c(/C=C/N(C)c2ccccc2)[n+](CC)c2ccc(Cl)cc21	0.131µM*	0.738µM*	-1.0	-1.5
O=C(N/N=C/c1ccc(N2CCOCC2)cc1)C1CC1	48.4%	40.7%	15.3	45.2*
CC[C@]1(c2ccccc2)NC(=O)NC1=O	nt	nt	9.9	-3.7
CCOC(=O)c1ccc(N2C(=O)CC(SCC(N)C(=O)OCC)C2=O)cc1 (stereo not given)	90.3%	10.4µM*	11.1	19.7
SMILES	Pf growth 96h	Pf growth 48h	Cycloheximide cs	Shiga inhibitor
CCOC(=O)C1CCN(c2nc(N)c3c(N)nc(SCC(=O)O)cc3c2C#N)CC1	2.62µM*	2.62µM*	-3.1	-15.2
Cc1ccc(C(=O)Oc2cc(C)n(C)c(=O)c2)cc1	7.3%	-1.5%	-5.5	-26.9
CCOc1ccc(NC(=S)Nc2ccccc2C2(C)CC2)cc1	-23.1%	?	-2.5	-12.8
Cc1csc(SCC(=O)Nc2ccc(Cl)cn2)n1	-25.7%	-9.4%	9.9	23.8
Fc1ccc(-c2cn(-c3ccccc3)c3[n+]2CCS3)cc1	0.415µM*	0.928µM*	-2.2	-10.8
Oc1[nH]c2ccccc2c1N=Nc1nncc2ccccc12	3.5%	?	34.9*	60.4*
Nc1ccccc1C(O)(Cc1ccccc1)c1ccccc1 (stereo not given)	?	nt	-3.8	-2.1
CCOc1cc(C2c3c(n[nH]c3C)C(=O)N2c2ccc(C)cc2)ccc1O (stereo not given)	?	12.3%	4.8	26.6
C=CCNC(=O)COC(=O)C1CCN(S(=O)(=O)c2ccc3c(c2)OCCO3)CC1	-20.9%	9.9%	3.9	8.7
COc1ccccc1N1CCN(/N=C/C=C\c2ccccc2[N+](=O)[O-])CC1	?	-23.8%	42.5*	45.2*
